From PubChem BioAssay
Active and inactive are the calls of the source. Unless noted, how the calls were made is not given here.

Tests used:
[1] = anti-His antibody binders, primary screen, artefact control for SMM control protein annotation, biochemical, small-molecule microarray, 635 nm fluorescence (AID 1128); details: anti-His Alexa647 antibody binding, higher = more signal;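 further: score merges feature fluorescence with signal-to-noise for each printed compound spot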
[2] = test system: Human papillomavirus type 1a E7 protein (residues 1-88); assay: HPV1a E7 small-molecule binders, primary screen, biochemical, small-molecule microarray, residues 1-88, 635 nm (AID 1129); details: small-molecule microarray binding, fluorescence 635 nm; higher = more signal
[3] = molecular target: Focal adhesion kinase 1 (Homo sapiens) (UniProt Q05397); assay: small-molecule microarray binders of FAK, primary screen, biochemical, 635/667 nm fluorescence, BSA, DTT (AID 1130); details: PTK2 binding, 635 nm fluorescence, higher = more signal;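 further: composite of spot emission at 667 nm and signal to noise over triplicate slides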
[4] = test system: Fibrinogen (Alexa647-labelled); assay: fibrinogen binders on compound microarrays, profiling panel, artefact control for SMM control-protein annotation, biochemical, small-molecule microarray, 635/667 nm fluorescence (AID 1131); details: fibrinogen-A647 binding fluorescence, higher = more signal;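 further: z-score merges 667 nm fluorescence with per-spot signal-to-noise over triplicate slides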
[5] = molecular target: Follistatin (Homo sapiens) (UniProt P19883); assay: follistatin binders on small-molecule microarrays, primary screen, biochemical, small-molecule microarray, 635/667 nm fluorescence (AID 1132); details: FST binding, 635 nm fluorescence, higher = more signal
[6] = molecular target: Fibroblast growth factor 2 (Homo sapiens) (UniProt P09038); assay: FGF2 binders on small-molecule microarrays, primary screen, biochemical, small-molecule microarray, 635/667 nm fluorescence (AID 1133); details: small-molecule microarray binding, FGF2, fluorescence 635/667; higher = more signal
[7] = mitochondrial membrane potential change in A549 cells, profiling panel, cell-based, JC-1 fluorescence, basal, 24 h, 100 nL (AID 1138); details: higher = more signal;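 further: A549 lung adenocarcinoma cells under basal conditions with no added stimulus; test concentration not given here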
[8] = test system: Lefty1; assay: Lefty1 binders on small-molecule microarrays, primary screen, biochemical, small-molecule microarray, 635/667 nm fluorescence (AID 1139); details: small-molecule microarray binding, fluorescence 635/667; higher = more signal
[9] = test system: wheat germ agglutinin (Triticum aestivum), Alexa647-labelled; assay: wheat germ agglutinin binders on compound microarrays, profiling panel, artefact control for SMM control-protein annotation, biochemical, small-molecule microarray, 635/667 nm fluorescence (AID 1140); details: WGA-A647 binding, 635 nm fluorescence, higher = more signal;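 further: score merges 667 nm feature emission with signal to noise over triplicate slides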
[10] = molecular target: Luciferin 4-monooxygenase (Photinus pyralis) (UniProt P08659); assay: firefly luciferase enzyme inhibitors, primary screen, biochemical, luminescence, purified enzyme, 2006 set (AID 1141); details: SteadyGlo luminescence, 30 min, higher = more signal, called active from +8 up or from −8 down;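 further: cell-free assay with purified firefly luciferase at 100 ng per well in PBS; test concentration not given here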
[11] = test system: Wnt5a (protein binding on small-molecule microarray); assay: Wnt5a binders on small-molecule microarray, primary screen, biophysical, 635/667 nm fluorescence (AID 1142); details: 635 nm fluorescence, higher = more signal;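 further: fluorescence read at 667 nm with signal to noise per printed feature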
[12] = cell viability in Huh7 cells, primary screen, cytotoxicity control for HCV replication inhibitor project, CellTiter-Glo luminescence, basal, 48 h (AID 1143); details: Huh7 HCV replicon, higher = more signal, called active from +8 up or from −8 down;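 further: Huh7 hepatoma cells carrying a hepatitis C replication reporter with no stimulus; test concentration not given here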
[13] = P. aeruginosa biofilm formation inhibitors, primary screen, PAO1 strain, BacTiter-Glo luminescence, LB-PBS (AID 1144); details: 12 h, higher = more signal
[14] = CREB reporter modulators without forskolin, primary screen, cell-based, PC12, CRE-LacZ reporter, unstimulated (AID 1145); details: no forskolin, luminescence, 4.5 h, higher = more signal, called active from +8 up or from −8 down
[15] = CREB reporter modulators under forskolin, primary screen, cell-based, PC12, CRE-LacZ reporter, forskolin-stimulated (AID 1146); details: luminescence, 4.5 h, higher = more signal, called active from +8 up or from −8 down;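 further: PC12 cells with 6xCRE LacZ reporter stimulated by forskolin 10 µM; beta-galactosidase reporter signal reflecting CREB driven transcription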
[16] = molecular target: Streptavidin (Streptomyces avidinii) (UniProt P22629); assay: streptavidin binders on small-molecule microarray, primary screen, artefact control for SMM compound annotation, biophysical, 635/667 nm fluorescence (AID 1147); details: streptavidin binding, higher = more signal;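 further: signal reflects streptavidin binding to arrayed compounds as a control protein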
[17] = small-molecule binders of probe aInhba, primary screen, biochemical, small-molecule microarray, 635/667 nm fluorescence (AID 1148); details: higher = more signal;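 further: score merges 667nm spot fluorescence with signal-to-noise for antibody binding to printed compounds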
[18] = molecular target: Torsin-1A (Homo sapiens) (UniProt O14656); assay: torsin A binders from cell lysate, primary screen, small-molecule microarray, wild-type, 635/667 nm (AID 1149); details: COS7 hTOR1A-WT lysate, 635 nm fluorescence, higher = more signal
[19] = molecular target: Torsin-1A (Homo sapiens) (UniProt O14656); assay: small-molecule binders of mutant TOR1A in lysate, primary screen, cell lysate, small-molecule microarray, COS7 lysate, 635/667 nm fluorescence (AID 1150); details: COS7 hTOR1A mutant lysate, 635 nm fluorescence, higher = more signal;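 further: score pools 667 nm emission and signal to noise measuring lysate protein binding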
[20] = test system: Sonic hedgehog protein (Shh); assay: small-molecule binders of Shh protein, primary screen, biochemical, small-molecule microarray, 635/667 nm fluorescence (AID 1151); details: small-molecule microarray binding, 635 nm fluorescence; higher = more signal;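 further: Shh protein binding to compounds spotted on small-molecule microarray slides; score combines spot fluorescence intensity with signal-to-noise across triplicate slides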

Sequence of Follistatin (Homo sapiens) (P19883 whole entry, looked up): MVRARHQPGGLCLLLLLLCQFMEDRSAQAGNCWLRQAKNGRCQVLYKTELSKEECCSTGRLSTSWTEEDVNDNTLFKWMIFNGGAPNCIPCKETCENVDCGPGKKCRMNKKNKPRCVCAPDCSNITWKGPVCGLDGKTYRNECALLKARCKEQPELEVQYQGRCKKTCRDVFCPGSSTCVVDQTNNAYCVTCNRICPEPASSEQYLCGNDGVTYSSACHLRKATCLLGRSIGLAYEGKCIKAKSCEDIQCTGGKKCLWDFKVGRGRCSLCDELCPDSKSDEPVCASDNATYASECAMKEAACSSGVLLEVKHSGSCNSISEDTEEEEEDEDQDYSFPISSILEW
Sequence of Luciferin 4-monooxygenase (Photinus pyralis) (P08659 whole entry, looked up): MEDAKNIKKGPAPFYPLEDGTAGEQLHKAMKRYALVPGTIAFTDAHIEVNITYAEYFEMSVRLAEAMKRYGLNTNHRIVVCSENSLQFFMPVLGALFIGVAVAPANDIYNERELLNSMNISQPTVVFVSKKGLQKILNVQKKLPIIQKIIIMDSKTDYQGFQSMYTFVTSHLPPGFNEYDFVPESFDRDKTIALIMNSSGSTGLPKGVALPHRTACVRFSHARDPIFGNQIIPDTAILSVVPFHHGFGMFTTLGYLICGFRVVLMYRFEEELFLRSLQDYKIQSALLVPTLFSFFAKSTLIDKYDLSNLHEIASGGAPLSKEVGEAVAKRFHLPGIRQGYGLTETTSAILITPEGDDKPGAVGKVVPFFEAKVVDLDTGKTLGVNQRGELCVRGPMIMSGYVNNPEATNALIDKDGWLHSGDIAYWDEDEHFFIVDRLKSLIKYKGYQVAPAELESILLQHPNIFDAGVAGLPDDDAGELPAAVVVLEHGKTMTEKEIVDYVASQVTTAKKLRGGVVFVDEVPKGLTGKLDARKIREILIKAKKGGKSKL
Sequence of Streptavidin (Streptomyces avidinii) (P22629 whole entry, looked up): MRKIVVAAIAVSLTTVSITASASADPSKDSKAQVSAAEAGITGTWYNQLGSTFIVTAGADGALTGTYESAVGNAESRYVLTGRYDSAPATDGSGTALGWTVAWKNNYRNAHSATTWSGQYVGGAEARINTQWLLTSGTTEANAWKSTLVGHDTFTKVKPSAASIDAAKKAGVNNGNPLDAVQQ
Sequence of Focal adhesion kinase 1 (Homo sapiens) (Q05397 whole entry, looked up): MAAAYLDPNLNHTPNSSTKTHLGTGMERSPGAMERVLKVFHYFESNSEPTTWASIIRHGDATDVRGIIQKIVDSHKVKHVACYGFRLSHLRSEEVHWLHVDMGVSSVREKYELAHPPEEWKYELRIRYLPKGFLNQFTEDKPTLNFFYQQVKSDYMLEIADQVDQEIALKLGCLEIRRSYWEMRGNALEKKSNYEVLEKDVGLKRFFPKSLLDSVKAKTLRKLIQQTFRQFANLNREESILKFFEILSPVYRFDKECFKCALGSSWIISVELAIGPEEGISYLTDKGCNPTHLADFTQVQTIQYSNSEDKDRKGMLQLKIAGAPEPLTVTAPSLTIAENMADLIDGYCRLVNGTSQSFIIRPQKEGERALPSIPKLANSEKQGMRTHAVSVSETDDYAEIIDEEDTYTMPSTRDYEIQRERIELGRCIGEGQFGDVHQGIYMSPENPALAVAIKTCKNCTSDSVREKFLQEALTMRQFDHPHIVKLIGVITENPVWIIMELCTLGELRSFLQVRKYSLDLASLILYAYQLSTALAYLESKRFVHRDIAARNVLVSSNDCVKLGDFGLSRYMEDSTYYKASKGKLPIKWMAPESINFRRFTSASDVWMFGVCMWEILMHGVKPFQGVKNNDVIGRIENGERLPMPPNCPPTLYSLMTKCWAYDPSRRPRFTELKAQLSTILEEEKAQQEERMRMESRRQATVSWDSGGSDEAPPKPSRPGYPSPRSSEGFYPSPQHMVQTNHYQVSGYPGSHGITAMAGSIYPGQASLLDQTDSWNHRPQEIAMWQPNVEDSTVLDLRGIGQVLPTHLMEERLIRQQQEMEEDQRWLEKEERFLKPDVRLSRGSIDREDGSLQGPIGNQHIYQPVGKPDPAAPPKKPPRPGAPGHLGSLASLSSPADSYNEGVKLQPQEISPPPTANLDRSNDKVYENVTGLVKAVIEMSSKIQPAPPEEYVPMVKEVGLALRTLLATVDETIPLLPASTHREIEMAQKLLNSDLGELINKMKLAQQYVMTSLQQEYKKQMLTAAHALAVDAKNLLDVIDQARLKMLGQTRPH
Sequence of Torsin-1A (Homo sapiens) (O14656 whole entry, looked up): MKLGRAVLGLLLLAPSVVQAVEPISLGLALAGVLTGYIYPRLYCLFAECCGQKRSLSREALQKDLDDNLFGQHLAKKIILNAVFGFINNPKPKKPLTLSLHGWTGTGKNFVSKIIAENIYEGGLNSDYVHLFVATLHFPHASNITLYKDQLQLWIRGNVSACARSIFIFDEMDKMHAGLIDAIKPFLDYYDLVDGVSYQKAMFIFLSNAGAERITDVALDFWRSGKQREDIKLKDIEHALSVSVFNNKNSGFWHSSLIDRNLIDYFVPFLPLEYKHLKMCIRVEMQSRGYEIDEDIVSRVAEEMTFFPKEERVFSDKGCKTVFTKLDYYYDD
Sequence of Fibroblast growth factor 2 (Homo sapiens) (P09038 whole entry, looked up): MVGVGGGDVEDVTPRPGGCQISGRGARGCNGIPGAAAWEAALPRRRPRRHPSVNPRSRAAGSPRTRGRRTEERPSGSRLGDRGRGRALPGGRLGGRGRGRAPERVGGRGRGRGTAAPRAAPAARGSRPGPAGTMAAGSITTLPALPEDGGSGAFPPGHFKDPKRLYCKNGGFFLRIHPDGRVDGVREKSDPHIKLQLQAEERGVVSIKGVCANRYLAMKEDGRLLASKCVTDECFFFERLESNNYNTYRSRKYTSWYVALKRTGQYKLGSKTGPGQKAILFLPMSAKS

Structure (SMILES) | composite z-score [1] | composite z-score [2] | composite z-score [3] | composite z-score [4] | composite z-score [5] | composite z-score [6] | z-score [7] | composite z-score [8] | composite z-score [9] | z-score [10] | composite z-score [11] | z-score [12] | z-score [13] | z-score [14] | z-score [15] | composite z-score [16] | composite z-score [17] | composite z-score [18] | composite z-score [19] | composite z-score [20]
CC(C)[C@@H](C(=O)O)n1cc(-c2ccccc2)nn1 | 0.808 | 1.14 | 0.866 | 0.924 | 0.098 | 0.112 | -0.138 | -0.0617 | 1.15 | 0.131 (inactive) | 0.0953 | 0.0466 (inactive) | 0.69 (inactive) | 0.251 (inactive) | 0.0824 (inactive) | 1.23 | 0.019 | 0.466 | 1.16 | 0.128
C[N+](C)(C)CCCCCCNC(=O)[C@H]1C[C@H]2C(=O)NCC(=O)N2[C@H]1c1cccc(OCCO)c1 | 3.03 | 0.283 | -0.27 | 0.0104 | 1.13 | 1.63 | -0.883 | 1.6 | 0.273 | -0.0987 (inactive) | -0.196 | -0.103 (inactive) | 0.052 (inactive) | -0.675 (inactive) | -0.487 (inactive) | -0.518 | -0.14 | 1.1 | 0.781 | 2.17
COCC(=C=CC[C@@H](O)c1ccc(OCCO)cc1)C[C@@H](O)COCc1ccccc1 | 1.29 | 0.893 | 0.106 | -0.262 | 1.34 | 1.41 | 0.974 | 1.01 | 0.904 | -1.7 (inactive) | 1.05 | -0.959 (inactive) | -0.498 (inactive) | 10.3 (active) | -0.487 (inactive) | -0.223 | 0.0345 | 0.681 | 1.43 | 1.54
COC(=O)[C@@]1(Cc2ccccc2)[C@@H]2[C@@H](CC(=O)[C@H]2CC(=O)C(=O)N(C)C)CN1C(=O)c1ccccc1 | 1.33 | 0.577 | 0.434 | 0.601 | -0.155 | -0.112 | 1.19 | -0.575 | 0.0553 | 0.558 (inactive) | -0.087 | -0.0162 (inactive) | -0.621 (inactive) | 0.201 (inactive) | 0.983 (inactive) | 0.315 | -0.0963 | -0.115 | 0.417 | -0.829
C=CCC(OC(C)=O)[C@@H]1[C@@H](N(Cc2ccc(-c3cccc(C(F)(F)F)c3)o2)C(=O)Cc2ccc(F)cc2)c2cc(OCCCO)ccc2N1C(=O)c1ccc2ccccc2n1 (stereo not given in full) | -0.255 | -0.732 | -0.153 | -1.12 | 0.67 | -0.0898 | 0.898 | -0.286 | -0.375 | -0.1 (inactive) | -0.123 | -0.0676 (inactive) | -0.147 (inactive) | 0.134 (inactive) | 1.5 (inactive) | -0.127 | -0.176 | -0.187 | -0.326 | 0.244
C=C(/C(=C/C[C@@H](OC(C)=O)c1ccccc1OCCO)c1cc(C(=O)OC)ccc1OC)C(C)C | 1.37 | 0.136 | 0.0593 | -0.0872 | 0.425 | 0.212 | 1.68 | 0.282 | 0.368 | -1.47 (inactive) | 0.332 | -1.94 (inactive) | 0.217 (inactive) | 16.2 (active) | -0.37 (inactive) | -0.576 | -0.024 | 0.212 | -0.461 | 1.02
COC(=O)[C@H](Cc1ccc(O)cc1)N1CC2=CCCC=C[C@@H]2[C@H]1[C@H](O)Cc1ccccc1 | 0.0409 | -0.24 | -0.0148 | 0.92 | 0.359 | 0.348 | -0.934 | 0.58 | 0.216 | -1.63 (inactive) | 0.0799 | -0.567 (inactive) | -1.21 (inactive) | 2.13 (inactive) | 1.24 (inactive) | -0.53 | 0.0108 | -0.246 | -0.0258 | 0.33
C=C(COC)/C(=C/C[C@H](OC(=O)c1ccncc1)c1cccc(OCCO)c1)c1cnc2ccccc2c1 | 2.08 | 1.22 | 0.521 | 0.893 | 1.36 | 0.694 | 0.365 | 1.62 | 1.4 | -0.631 (inactive) | 0.154 | 0.0839 (inactive) | 0.0918 (inactive) | 0.769 (inactive) | 0.506 (inactive) | 1.7 | 0.322 | 0.839 | 0.897 | 2.02
Cc1ccccc1C(O)C1C=CC2C(=O)N(c3ccccc3)C(=O)C2N1Nc1ccccc1F (stereo not given) | 2.08 | 1.22 | 0.622 | 1.06 | 1.01 | 0.624 | -0.932 | -0.245 | 1.15 | -0.782 (inactive) | 0.0624 | 0.198 (inactive) | -0.626 (inactive) | -1.09 (inactive) | -0.283 (inactive) | 1.14 | 0.0569 | 0.575 | 1.25 | -0.255
CCc1cccc(NC(=O)O[C@H]2[C@H](OC(=O)Nc3ccc4c(c3)OCO4)[C@H](OC(=O)Nc3ccc4c(c3)OCO4)[C@@H](OC)O[C@@H]2CO)c1 | 2.14 | 1.24 | -0.164 | 0.97 | 0.987 | 0.0183 | -0.308 | 0.478 | 0.815 | -10.5 (active) | 0.322 | -4.18 (inactive) | -0.373 (inactive) | -0.3 (inactive) | -0.321 (inactive) | 0.0602 | 0.0497 | 0.138 | 0.97 | 1.91
